# Measurements published in publication PMC11062922 (Nature Chemical Biology, 2023).
# Read-outs that look alike come from different tables or passages of the source.
# Assays:
# SIK2 = conditions: read-out: apparent Kd, n = 1
# STK3 = conditions: read-out: apparent Kd, n = 1
substance,measurement,setting,value
Lestaurtinib,potency estimated from few doses,"SIK2; compound concentrations:100 nM and 1000 nM (sheet 'Lestaurtinib' of Supplementary Table 1),run:Lestaurtinib_02584_R3,Plate:MR017",53.4 nM
same,potency estimated from few doses,"SIK2; compound concentrations:100 nM and 1000 nM (sheet 'Lestaurtinib' of Supplementary Table 1),run:Lestaurtinib_02601_R2,Plate:MR018",94.3 nM
same,potency estimated from few doses,"SIK2; compound concentrations:100 nM and 1000 nM (sheet 'Lestaurtinib' of Supplementary Table 1),run:Lestaurtinib_02601_R3,Plate:MR018",40.2 nM
same,potency estimated from few doses,"SIK2; compound concentrations:100 nM and 1000 nM (sheet 'Lestaurtinib' of Supplementary Table 1),run:Lestaurtinib_02606_R1,Plate:MR019",51.2 nM
same,potency estimated from few doses,"SIK2; compound concentrations:100 nM and 1000 nM (sheet 'Lestaurtinib' of Supplementary Table 1),run:Lestaurtinib_02606_R2,Plate:MR019",45.6 nM
same,potency estimated from few doses,"SIK2; compound concentrations:100 nM and 1000 nM (sheet 'Lestaurtinib' of Supplementary Table 1),run:Lestaurtinib_02624_R1,Plate:MR020",51.5 nM
same,potency estimated from few doses,"SIK2; compound concentrations:100 nM and 1000 nM (sheet 'Lestaurtinib' of Supplementary Table 1),run:Lestaurtinib_02624_R2,Plate:MR020",49.5 nM
same,potency estimated from few doses,"SIK2; compound concentrations:100 nM and 1000 nM (sheet 'Lestaurtinib' of Supplementary Table 1),run:Lestaurtinib_02624_R3,Plate:MR020",46.5 nM
same,potency estimated from few doses,"SIK2; compound concentrations:100 nM and 1000 nM (sheet 'Lestaurtinib' of Supplementary Table 1),run:Lestaurtinib_02724_R1,Plate:MR021",73.9 nM
same,potency estimated from few doses,"SIK2; compound concentrations:100 nM and 1000 nM (sheet 'Lestaurtinib' of Supplementary Table 1),run:Lestaurtinib_02724_R2,Plate:MR021",44.8 nM
same,potency estimated from few doses,"SIK2; compound concentrations:100 nM and 1000 nM (sheet 'Lestaurtinib' of Supplementary Table 1),run:Lestaurtinib_02724_R3,Plate:MR021",50.5 nM
same,potency estimated from few doses,"SIK2; compound concentrations:100 nM and 1000 nM (sheet 'Lestaurtinib' of Supplementary Table 1),run:Lestaurtinib_02741_R1,Plate:MR023",57.2 nM
same,potency estimated from few doses,"SIK2; compound concentrations:100 nM and 1000 nM (sheet 'Lestaurtinib' of Supplementary Table 1),run:Lestaurtinib_02741_R2,Plate:MR023",71.3 nM
same,potency estimated from few doses,"SIK2; compound concentrations:100 nM and 1000 nM (sheet 'Lestaurtinib' of Supplementary Table 1),run:Lestaurtinib_02741_R3,Plate:MR023",54.5 nM
same,potency estimated from few doses,"SIK2; compound concentrations:100 nM and 1000 nM (sheet 'Lestaurtinib' of Supplementary Table 1),run:Lestaurtinib_02748_R1,Plate:MR024",48.8 nM
same,potency estimated from few doses,"SIK2; compound concentrations:100 nM and 1000 nM (sheet 'Lestaurtinib' of Supplementary Table 1),run:Lestaurtinib_02748_R2,Plate:MR024",56.4 nM
same,potency estimated from few doses,"SIK2; compound concentrations:100 nM and 1000 nM (sheet 'Lestaurtinib' of Supplementary Table 1),run:Lestaurtinib_02748_R3,Plate:MR024",51.6 nM
same,potency estimated from few doses,"SIK2; compound concentrations:100 nM and 1000 nM (sheet 'Lestaurtinib' of Supplementary Table 1),run:Lestaurtinib_02752_R2,Plate:MR025",56 nM
same,potency estimated from few doses,"SIK2; compound concentrations:100 nM and 1000 nM (sheet 'Lestaurtinib' of Supplementary Table 1),run:Lestaurtinib_02752_R3,Plate:MR025",56 nM
same,potency estimated from few doses,"SIK2; compound concentrations:100 nM and 1000 nM (sheet 'Lestaurtinib' of Supplementary Table 1),run:Lestaurtinib_02765_R1,Plate:MR026",49.7 nM
same,potency estimated from few doses,"SIK2; compound concentrations:100 nM and 1000 nM (sheet 'Lestaurtinib' of Supplementary Table 1),run:Lestaurtinib_02765_R2,Plate:MR026",91.3 nM
same,potency estimated from few doses,"SIK2; compound concentrations:100 nM and 1000 nM (sheet 'Lestaurtinib' of Supplementary Table 1),run:Lestaurtinib_02766_R1,Plate:MR027",43.3 nM
same,potency estimated from few doses,"SIK2; compound concentrations:100 nM and 1000 nM (sheet 'Lestaurtinib' of Supplementary Table 1),run:Lestaurtinib_02766_R2,Plate:MR027",26.9 nM
same,potency estimated from few doses,"SIK2; compound concentrations:100 nM and 1000 nM (sheet 'Lestaurtinib' of Supplementary Table 1),run:Lestaurtinib_02768_R2,Plate:MR028",45.1 nM
same,potency estimated from few doses,"SIK2; compound concentrations:100 nM and 1000 nM (sheet 'Lestaurtinib' of Supplementary Table 1),run:Lestaurtinib_02768_R3,Plate:MR028",47.4 nM
same,potency estimated from few doses,"SIK2; compound concentrations:100 nM and 1000 nM (sheet 'Lestaurtinib' of Supplementary Table 1),run:Lestaurtinib_02795_R1,Plate:MR022",59.7 nM
same,potency estimated from few doses,"SIK2; compound concentrations:100 nM and 1000 nM (sheet 'Lestaurtinib' of Supplementary Table 1),run:Lestaurtinib_02795_R2,Plate:MR022",62.3 nM
same,potency estimated from few doses,"SIK2; compound concentrations:100 nM and 1000 nM (sheet 'Lestaurtinib' of Supplementary Table 1),run:Lestaurtinib_02795_R3,Plate:MR022",165 nM
same,potency estimated from few doses,"SIK2; compound concentrations:100 nM and 1000 nM (sheet 'Lestaurtinib' of Supplementary Table 1),run:Lestaurtinib_02802_R1,Plate:MR029",49.8 nM
same,potency estimated from few doses,"SIK2; compound concentrations:100 nM and 1000 nM (sheet 'Lestaurtinib' of Supplementary Table 1),run:Lestaurtinib_02802_R2,Plate:MR029",52.5 nM
same,potency estimated from few doses,"SIK2; compound concentrations:100 nM and 1000 nM (sheet 'Lestaurtinib' of Supplementary Table 1),run:Lestaurtinib_02802_R3,Plate:MR029",25.3 nM
same,potency estimated from few doses,"SIK2; compound concentrations:100 nM and 1000 nM (sheet 'Lestaurtinib' of Supplementary Table 1),run:Lestaurtinib_02896_R2,Plate:MR030",44.8 nM
same,potency estimated from few doses,"SIK2; compound concentrations:100 nM and 1000 nM (sheet 'Lestaurtinib' of Supplementary Table 1),run:Lestaurtinib_03172_R1,Plate:MR031",46.2 nM
same,potency estimated from few doses,"SIK2; compound concentrations:100 nM and 1000 nM (sheet 'Lestaurtinib' of Supplementary Table 1),run:Lestaurtinib_03172_R2,Plate:MR031",51.4 nM
same,potency estimated from few doses,"SIK2; compound concentrations:100 nM and 1000 nM (sheet 'Lestaurtinib' of Supplementary Table 1),run:Lestaurtinib_03172_R3,Plate:MR031",49.5 nM
same,potency estimated from few doses,"SIK2; compound concentrations:100 nM and 1000 nM (sheet 'Lestaurtinib' of Supplementary Table 1),run:Lestaurtinib_03252_R2,Plate:MR032",34.3 nM
same,potency estimated from few doses,"SIK2; compound concentrations:100 nM and 1000 nM (sheet 'Lestaurtinib' of Supplementary Table 1),run:Lestaurtinib_03260_R1,Plate:MR033",77.2 nM
same,potency estimated from few doses,"SIK2; compound concentrations:100 nM and 1000 nM (sheet 'Lestaurtinib' of Supplementary Table 1),run:Lestaurtinib_03260_R3,Plate:MR033",54.9 nM
same,potency estimated from few doses,"STK3; compound concentrations:100 nM and 1000 nM (sheet 'Lestaurtinib' of Supplementary Table 1),run:Lestaurtinib_02339_R1,Plate:MR001",36.6 nM
same,potency estimated from few doses,"STK3; compound concentrations:100 nM and 1000 nM (sheet 'Lestaurtinib' of Supplementary Table 1),run:Lestaurtinib_02339_R2,Plate:MR001",36.6 nM
same,potency estimated from few doses,"STK3; compound concentrations:100 nM and 1000 nM (sheet 'Lestaurtinib' of Supplementary Table 1),run:Lestaurtinib_02364_R1,Plate:MR002",36.5 nM
same,potency estimated from few doses,"STK3; compound concentrations:100 nM and 1000 nM (sheet 'Lestaurtinib' of Supplementary Table 1),run:Lestaurtinib_02364_R3,Plate:MR002",51.5 nM
